According to PubChem BioAssay:
Activity calls are given as the source filed them.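 The calls were made as follows, unless noted: active = inhibition at or above 50% relative to wild type and mutant plate controls; inactive = inhibition below 50%.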

Columns and labels:
[1] = inhibitors of TNFa-induced NFkB p65 translocation, primary screen, imaging, HUVEC, MLSMR starter and 10KST1 sets (AID 438;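 active = inhibition above 20% together with a positive visual image hit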;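 also: compound added about 3h40 before a 20 min TNFalpha stimulation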;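 as to inhibition: signal is the nuclear over cytoplasmic p65 intensity ratio per well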); details: HUVEC TNFa-induced p65 nuclear translocation; cell count: measured here: nuclei count (cytotoxicity indicator), at 2.08 µM; inhibition: at 2 µM, stronger effect = higher value, 0% TNFa-plus-vehicle, 100% no-TNFa wells
[2] = endothelial E-selectin expression blockers – imaging, HUVEC, immunofluorescence, MLSMR starter and 10KST1 sets, primary screen (AID 487;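 active = visually confirmed hit in the image check and inhibition above 20%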;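 as to inhibition: signal is fraction of cell area covered by stained E-selectin grains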;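 as to nuclei count: 100% = median nuclei count of all wells on the same plate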); details: HUVEC TNFalpha-induced E-selectin immunofluorescence imaging, at 2 µM; inhibition: stronger effect = higher value; nuclei count: measured here: cell number, toxicity
[3] = Primary imaging screen for DUSP6 inhibitors that restore phospho-Erk in transfected HeLa cells, chemical complementation (AID 609;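 active = compounds giving at least 50% inhibition in the cell-based MKP-3 phosphatase rescue imaging test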;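 as to inhibition: phospho-Erk level distribution per well compared with pooled transfected vehicle control wells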); details: HeLa MKP-3 transfected, phospho-Erk imaging KS statistic, at 10 µM, cells stimulated with TPA for 15 min
[4] = biological target: Dual specificity protein phosphatase 6 (Homo sapiens) (UniProt Q16828); experiment: as above; details: HeLa MKP-3 transfected, phospho-Erk imaging KS statistic; at 10 µM; stronger effect = higher value; cells stimulated with TPA for 15 min
Chain of Dual specificity protein phosphatase 6 (Homo sapiens) (Q16828 whole entry, looked up): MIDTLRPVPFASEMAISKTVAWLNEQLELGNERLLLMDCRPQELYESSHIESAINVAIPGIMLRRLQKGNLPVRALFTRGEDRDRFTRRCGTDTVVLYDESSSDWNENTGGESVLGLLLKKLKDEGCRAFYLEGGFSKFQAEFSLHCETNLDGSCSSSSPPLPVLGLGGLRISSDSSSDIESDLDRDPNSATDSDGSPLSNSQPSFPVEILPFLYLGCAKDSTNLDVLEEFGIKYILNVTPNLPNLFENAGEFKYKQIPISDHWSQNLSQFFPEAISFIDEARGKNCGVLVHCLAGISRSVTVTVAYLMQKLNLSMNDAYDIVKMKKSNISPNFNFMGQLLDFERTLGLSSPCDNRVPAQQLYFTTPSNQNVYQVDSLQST

[5] = biological target: Voltage-gated potassium channel subunit beta-2 (Rattus norvegicus) (UniProt P62483); experiment: inhibitors of rat Kvbeta2 reductase activity – biochemical, NADPH fluorescence, primary screen (AID 622;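 active = fluorescence slope higher than the sample average by over 3 SD, cut at about -0.22 in these data, passing the limit was not always enough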;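 also: slope of raw intensity against log time taken from 70 to 1610 s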); details: recombinant KvBeta, 4-cyanobenzaldehyde reduction, at 10 µM, stronger effect = higher value
Chain of Voltage-gated potassium channel subunit beta-2 (Rattus norvegicus) (P62483 whole entry, looked up): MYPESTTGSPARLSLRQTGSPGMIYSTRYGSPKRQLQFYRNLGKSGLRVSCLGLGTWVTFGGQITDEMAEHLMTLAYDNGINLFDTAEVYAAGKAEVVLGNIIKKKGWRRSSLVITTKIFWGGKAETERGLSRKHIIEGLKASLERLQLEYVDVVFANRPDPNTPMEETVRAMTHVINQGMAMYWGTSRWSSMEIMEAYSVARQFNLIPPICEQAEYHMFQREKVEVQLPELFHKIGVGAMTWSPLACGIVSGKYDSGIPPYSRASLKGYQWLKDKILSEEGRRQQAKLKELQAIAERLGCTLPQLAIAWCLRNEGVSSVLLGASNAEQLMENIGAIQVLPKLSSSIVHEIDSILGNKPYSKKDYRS

[6] = biological target: Voltage-gated potassium channel subunit beta-2 (Rattus norvegicus) (UniProt P62483); experiment: enhancers of rat Kvbeta2 NADPH turnover – biochemical, NADPH fluorescence, primary screen (AID 623;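 active = NADPH fluorescence slope more negative than the mean of all samples by about 3 SD, 99.7% confidence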;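 also: fluorescence intensity change per second fitted from 20 to 320 s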); details: Recombinant KvBeta, NADPH fluorescence decrease slope, 10 min; at 10 µM; stronger effect = lower value
[7] = biological target: Alpha-2C adrenergic receptor (Homo sapiens) (UniProt P18825); experiment: compounds altering alpha2C-coupled GIRK flux – cell-based, HEK293 alpha2C/GIRK1/2, thallium flux, primary screen (AID 624;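 active = fluorescence slope after compound addition differing from the mean of all screened samples at 99.7% confidence, in either direction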;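 also: slope of fluorescence ratio to pre-addition baseline per second over 15 to 24 s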); details: thallium flux BTC fluorescence, at 10 µM, actives lie on both sides
Chain of Alpha-2C adrenergic receptor (Homo sapiens) (P18825 whole entry, looked up): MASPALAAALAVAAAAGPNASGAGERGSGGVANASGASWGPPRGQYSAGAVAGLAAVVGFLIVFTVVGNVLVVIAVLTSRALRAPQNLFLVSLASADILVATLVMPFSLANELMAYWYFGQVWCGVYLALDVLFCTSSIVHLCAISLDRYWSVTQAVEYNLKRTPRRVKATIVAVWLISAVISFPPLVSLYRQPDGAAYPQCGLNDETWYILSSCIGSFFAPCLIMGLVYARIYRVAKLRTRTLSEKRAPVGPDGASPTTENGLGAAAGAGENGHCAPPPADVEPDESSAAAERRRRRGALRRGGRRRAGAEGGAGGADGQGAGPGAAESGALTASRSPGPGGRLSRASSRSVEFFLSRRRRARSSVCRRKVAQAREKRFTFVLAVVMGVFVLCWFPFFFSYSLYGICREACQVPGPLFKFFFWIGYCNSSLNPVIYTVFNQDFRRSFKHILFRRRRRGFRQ

[8] = blockers of RIG-like receptor reporter activation – cell-based, Sendai virus stimulus, luciferase, 10K MLSCN set, TLR/RLR signaling modifier project, primary screen (AID 602276;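 active = inhibition at or above 50% at 10 µM; inactive = inhibition below 50%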;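 also: firefly luciferase from ISG56 promoter only with Renilla not read in this screen; 0% = Sendai virus plus DMSO and 100% = medium plus DMSO without virus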); details: HEK293 RL24 IRF3 luciferase reporter, at 10 µM, stronger effect = higher value
[9] = TLR3 IRF3 reporter activation blockers – cell-based, poly I:C stimulus, luciferase, 10K MLSCN set, primary screen (AID 602277;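 active = inhibition of the reporter signal at or above 50%; inactive = inhibition below 50%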); details: HEK293-TLR3 RL24 IRF3 luciferase reporter, at 10 µM, stronger effect = higher value
[10] = loss of swimming-algae plug formation – whole organism, Chlamydomonas reinhardtii, WT vs cilia-less mutant, absorbance, 96-well, primary screen (AID 463189); details: Chlamydomonas reinhardtii gravitaxis, OD600 absorbance, 2 days; at 10 µM; stronger effect = higher value;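 also: 0% = wild type cc124 cells in DMSO and 100% = ciliumless bld1 mutant cells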

SMILES: CC(C)[N+]1(C)[C@@H]2CC[C@H]1CC(OC(=O)C(CO)c1ccccc1)C2 (stereo partly drawn)
- cell count [1]: 466
- inhibition [1]: -3.8% (inactive)
- inhibition [2]: -89.2% (inactive)
- nuclei count [2]: 94.7%
- z-score ([3]; measured here: cell density z-score): 1.04
- z-score ([3]; measured here: nuclear c-Myc green intensity z-score): -0.0729
- z-score ([3]; measured here: nuclear pErk red intensity z-score, stronger effect = higher value): -1.49
- inhibition [4]: 25.7% (inactive)
- fluorescence slope [5]: -0.497 (inactive)
- NADPH fluorescence slope [6]: -5.7e-05 (inactive)
- slope [7]: 0.00449 (inactive)
- inhibition [8]: -5.72% (inactive)
- inhibition [9]: 28.4% (inactive)

SMILES: C1CCc2nnnn2CC1
- inhibition [10]: 5.68% (inactive)

SMILES: CCOC(=O)Nc1ccc(NCc2ccc(F)cc2)nc1N
- inhibition [10]: 3.93% (inactive)

SMILES: Cc1nc2n(c(=O)c1CCN1CCC(c3noc4cc(F)ccc34)CC1)CCCC2
- inhibition [10]: 2.59% (inactive)

SMILES: CN(C)c1ccc(/C=C2\C(=O)Nc3ccccc32)cc1
- inhibition [10]: 4.05% (inactive)

SMILES: Nc1ncnc2c1ncn2C1CCCC1
- inhibition [10]: -2.12% (inactive)

SMILES: COc1ccccc1N1CCN(CCN(C(=O)c2ccc(F)cc2)c2ccccn2)CC1
- inhibition [10]: 0.605% (inactive)

SMILES: CCCCC/C=C\CC(O)/C=C/c1cccc(CC(O)CCCCO)n1 (stereo not drawn)
- inhibition [10]: -1.14% (inactive)

SMILES: CC(=O)[C@]1(O)Cc2c(O)c3c(c(O)c2[C@@H](O[C@H]2C[C@H](N)[C@H](O)[C@H](C)O2)C1)C(=O)c1ccccc1C3=O
- inhibition [10]: -16.2% (inactive)

SMILES: CCCCCCCCCCCCCCCC(=O)NCCO
- inhibition [10]: 8.85% (inactive)

SMILES: CC(C)NCC(O)c1ccc(NS(C)(=O)=O)cc1 (stereo not drawn)
- inhibition [10]: -0.482% (inactive)

SMILES: CC(=O)CCCCn1c(=O)c2c(ncn2C)n(C)c1=O
- inhibition [10]: -0.901% (inactive)

SMILES: CCCC(C(=O)OCCN(CC)CC)(c1ccccc1)c1ccccc1
- inhibition [10]: 4.83% (inactive)

SMILES: C[C@H](NC(=O)/C(C#N)=C/c1ccc(O)c(O)c1)c1ccccc1
- inhibition [10]: -0.423% (inactive)

SMILES: CC(C)C(=O)Nc1ccc([N+](=O)[O-])c(C(F)(F)F)c1
- inhibition [10]: -17.5% (inactive)

SMILES: CC[C@@H](C)[C@H]1O[C@]2(CC[C@@H]1C)C[C@@H]1C[C@@H](C/C=C(\C)[C@@H](O[C@H]3C[C@H](OC)[C@@H](O[C@H]4C[C@H](OC)[C@@H](O)[C@H](C)O4)[C@H](C)O3)[C@@H](C)/C=C/C=C3\CO[C@@H]4[C@H](O)C(C)=C[C@@H](C(=O)O1)[C@]34O)O2
- inhibition [10]: 22.3% (inactive)

SMILES: CNCCC(Oc1ccccc1OC)c1ccccc1 (stereo not drawn)
- inhibition [10]: 13.4% (inactive)

SMILES: CN=c1nc(-c2ccccc2)n(-c2ccccc2)s1
- inhibition [10]: 13% (inactive)

SMILES: CC(C)COC(=O)OCN1C(=O)CN(CCN2CC(=O)N(COC(=O)OCC(C)C)C(=O)C2)CC1=O
- inhibition [10]: 5.88% (inactive)

SMILES: NCC1OC(O[C@@H]2[C@H](O)C(OC3C(O)C(N)CC(N)C3OC3OC(CO)C(O)C(O)C3N)O[C@@H]2CO)C(N)C(O)C1O (stereo partly drawn)
- inhibition [10]: 4.9% (inactive)

SMILES: CC1=C(CC(=O)O)c2cc(F)ccc2/C1=C\c1ccc(S(C)(=O)=O)cc1
- inhibition [10]: 2.22% (inactive)

SMILES: CC(C)NC[C@H](O)COc1cccc2ccccc12
- inhibition [10]: 8.72% (inactive)

SMILES: N#CC(C#N)=C(N)/C(C#N)=C/c1ccc(O)cc1
- inhibition [10]: 5.33% (inactive)

SMILES: CC(C)NC[C@H](O)c1ccc(O)c(O)c1
- inhibition [10]: 8.51% (inactive)

SMILES: CCn1c(=O)[nH]c2cc(Cl)c(Cl)cc21
- inhibition [10]: 1.13% (inactive)

SMILES: NCCCCN
- inhibition [10]: -2.36% (inactive)

SMILES: CCN(CC)CCCC(C)Nc1c2ccc(Cl)cc2nc2ccc(OC)cc12 (stereo not drawn)
- inhibition [10]: 16.9% (inactive)

SMILES: NC(N)=NC(=O)Cc1c(Cl)cccc1Cl
- inhibition [10]: 4.12% (inactive)

SMILES: Cc1cccc(/C=C/c2ccccc2)n1
- inhibition [10]: 27.5% (inactive)

SMILES: N[C@H](C(=O)O)[C@H](O)C(=O)O
- inhibition [10]: 0.558% (inactive)

SMILES: CC(C(=O)O)c1cccc(C(=O)c2ccccc2)c1 (stereo not drawn)
- inhibition [10]: -4.65% (inactive)

SMILES: CCOC(=O)C(C)(C)Oc1ccc(Cl)cc1
- inhibition [10]: -6.65% (inactive)

SMILES: N#C/C(=C\c1ccc(O)c(O)c1)C(=O)NCCCNC(=O)/C(C#N)=C/c1ccc(O)c(O)c1
- inhibition [10]: 1.37% (inactive)

SMILES: COc1ccc2[nH]c(I)c(CCNC(C)=O)c2c1
- inhibition [10]: -0.69% (inactive)

SMILES: COc1ccccc1N1CCN(CCCNc2cc(=O)n(C)c(=O)n2C)CC1
- inhibition [10]: 9.94% (inactive)

SMILES: c1ccc(CN2CCC3(CCCc4ccccc43)CC2)cc1
- inhibition [10]: 89% (active)

SMILES: O=C(O)c1ccccc1Nc1cccc(OCc2ccc3ccccc3n2)c1
- inhibition [10]: 8.8% (inactive)

SMILES: CCCOC(=O)c1c(-c2ccccc2)nc(CC)c(C(=O)SCC)c1CCC
- inhibition [10]: 10.6% (inactive)

SMILES: CC(C)NC[C@@H](O)c1ccc(O)c(O)c1
- inhibition [10]: 3.12% (inactive)

SMILES: OC[C@H]1O[C@@H](n2cnc3c(N[C@H]4CC5CCC4C5)ncnc32)[C@H](O)[C@@H]1O (stereo partly drawn)
- inhibition [10]: 2.84% (inactive)

SMILES: Nc1nc2c(nc(Br)n2C2OC3COP(=O)(O)O[C@@H]3C2O)c(=O)[nH]1 (stereo partly drawn)
- inhibition [10]: 2.8% (inactive)

SMILES: CC(C)C[C@H](NC(=O)[C@H](O)[C@H](N)Cc1ccccc1)C(=O)O
- inhibition [10]: -10.7% (inactive)

SMILES: NC(N)=NC(N)=Nc1ccccc1
- inhibition [10]: 4.74% (inactive)

SMILES: Nc1nc(Nc2ccccc2)nc2c1ncn2[C@@H]1O[C@H](CO)[C@H](O)C1O (stereo partly drawn)
- inhibition [10]: -1.98% (inactive)

SMILES: CO/N=C(\C(=O)N[C@@H]1C(=O)N2C(C(=O)O)=C(COC(C)=O)CS[C@H]12)c1csc(N)n1 (stereo in doubt)
- inhibition [10]: 6.36% (inactive)

SMILES: CC(C)[C@@H]1NC(=O)[C@H](CCCCN)NC(=O)[C@@H](Cc2c[nH]c3ccccc23)NC(=O)[C@H](Cc2ccc(O)cc2)NC(=O)[C@H](C)N(C)C(=O)[C@H](Cc2ccccc2)NC1=O
- inhibition [10]: 6.6% (inactive)
